Source: PubChem BioAssay (EPA / NIEHS)
Active and inactive are the calls of the source. The calls were made as follows: active = hit-call score of the fitted dose curve at least 0.9, where 1 is the maximum; inactive = score below 0.9.

What was measured:
[1] = read-out: Interleukin-8 (IL8), CXCL8 (gene 3576); experiment: BSK_CASM3C_IL8: BioMAP Diversity Plus: CASM3C Assay for Interleukin-8 (IL8) Biomarker Activity (AID 2283042); settings: primary human coronary artery smooth muscle cells; actives raise or lower the signal;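 also: IL-8 protein level quantified by ELISA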
[2] = read-out: Human Leukocyte Antigen - DR isotype (HLADR), HLA-DRA (gene 3122); experiment: BSK_CASM3C_HLADR: BioMAP Diversity Plus: CASM3C Assay for Human Leukocyte Antigen - DR isotype (HLADR) Biomarker Activity (AID 2283043); settings: primary human coronary artery smooth muscle cells; actives raise or lower the signal;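 also: cell-surface HLA-DR protein level quantified by ELISA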
[3] = read-out: Macrophage colony-stimulating factor (MCSF), CSF1 (gene 1435); experiment: BSK_CASM3C_MCSF: BioMAP Diversity Plus: CASM3C Assay for Macrophage colony-stimulating factor (MCSF) Biomarker Activity (AID 2283044); settings: primary human coronary artery smooth muscle cells; actives raise or lower the signal;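 also: M-CSF protein amount quantified by ELISA after 24 h exposure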
[4] = read-out: Low-density lipoprotein receptor (LDLR), LDLR (gene 3949); experiment: BSK_CASM3C_LDLR: BioMAP Diversity Plus: CASM3C Assay for Low-density lipoprotein receptor (LDLR) Biomarker Activity (AID 2283045); settings: primary human coronary artery smooth muscle cells; actives raise or lower the signal;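 also: LDLR protein level on the cell surface quantified by ELISA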
[5] = read-out: Monocyte Chemoattractant Protein-1 (MCP1), CCL2 (gene 6347); experiment: BSK_CASM3C_MCP1: BioMAP Diversity Plus: CASM3C Assay for Monocyte Chemoattractant Protein-1 (MCP1) Biomarker Activity (AID 2283046); settings: primary human coronary artery smooth muscle cells; actives raise or lower the signal;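 also: MCP-1 level quantified by ELISA 24 h after dosing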
[6] = BSK_CASM3C_Proliferation: Cell Proliferation Assessment in the BioMAP Diversity Plus: CASM3C Assay (AID 2283047); settings: primary human coronary artery smooth muscle cells;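 also: sulforhodamine B total protein stain as relative cell number at 560 nm; sub-confluent cells exposed 48 h before staining; fitted both ways against DMSO so gain or loss of cell number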
[7] = read-out: Monokine induced gamma interferon (MIG), CXCL9 (gene 4283); experiment: BSK_CASM3C_MIG: BioMAP Diversity Plus: CASM3C Assay for Monokine induced gamma interferon (MIG) Biomarker Activity (AID 2283048); settings: primary human coronary artery smooth muscle cells; actives raise or lower the signal;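 also: MIG protein level measured by ELISA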
[8] = read-out: serum amyloid A (SAA), SAA1 (gene 6288); experiment: BSK_CASM3C_SAA: BioMAP Diversity Plus: CASM3C Assay for serum amyloid A (SAA) Biomarker Activity (AID 2283049); settings: primary human coronary artery smooth muscle cells; actives raise or lower the signal;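 also: SAA protein level quantified by ELISA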
[9] = BSK_CASM3C_SRB: Viability Assessment in the BioMAP Diversity Plus: CASM3C Assay (AID 2283050); settings: primary human coronary artery smooth muscle cells;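 also: total protein by SRB staining as cytotoxicity measure in parallel cultures; cells exposed to compound for 24 h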
[10] = read-out: Thrombomodulin, THBD (gene 7056); experiment: BSK_CASM3C_Thrombomodulin: BioMAP Diversity Plus: CASM3C Assay for Thrombomodulin Biomarker Activity (AID 2283051); settings: primary human coronary artery smooth muscle cells; actives raise or lower the signal;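 also: thrombomodulin protein level measured by ELISA 24 h after dosing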

Measured: AC50

Cc1nc(C)nc(N2C[C@@H](C)N(c3ccnc([C@@H](C)O)n3)[C@@H](C)C2)n1
inactive: all assays above

COc1cc(-c2nc(NC(=O)c3cc4cc(C)cc(C)c4n3CC(=O)O)sc2CCC2CCCCC2)c(OC)cc1Cl
inactive: [10]
active: [1] 7.07 µM | [2] 5.92 µM | [3] 22.9 µM | [4] 4.25 µM | [5] 8.09 µM | [6] 10.8 µM | [7] 11.7 µM | [8] 8.47 µM | [9] 7.05 µM

Oc1ccc2ccccc2c1N=Nc1ccccc1
active: [10] 1.36 µM
inactive: all other assays above

CC=Cc1ccc(O)c(OC)c1
inactive: all assays above

C1CCC(SSC2CCCCC2)CC1
active: [2] 30.5 µM | [5] 31.5 µM | [6] 34.1 µM | [10] 14.8 µM
inactive: all other assays above

CCCCCCCC=O
inactive: all assays above

COc1ccc2c(c1)c(CC(=O)O)c(C)n2C(=O)c1ccc(Cl)cc1
inactive: all assays above

CCCCc1ccc2c(n1)[C@@H](c1ccc(OC)cc1C[C@H](C)C(=O)O)[C@H](C(=O)O)[C@H]2c1ccc2c(c1)OCO2
inactive: all assays above

CC(C)c1ccc(C(=O)N=C(N)N)cc1S(C)(=O)=O
inactive: all assays above

O=C(O)Cc1ccccc1Nc1c(Cl)cccc1Cl
inactive: all assays above

Cc1cccc(C)c1O
inactive: all assays above

CCCCCCC(=O)OCC
inactive: all assays above

Cc1cc(=O)[nH]c(=S)[nH]1
inactive: all assays above

C=CCOC(=O)c1ccccc1C(=O)OCC=C
inactive: all assays above

Cc1ccc(C)c(O)c1C
inactive: all assays above

CC1=C(/C=C/C(C)=C/C=C/C(C)=C/CO)C(C)(C)CCC1
active: [6] 20.9 µM | [10] 12.2 µM
inactive: all other assays above

CCCCCCCCCCCCCCCCCC(=O)O
active: [6] 8.81 µM
not listed: [9]
inactive: all other assays above

O=C(O)CCCCC(=O)O
inactive: all assays above

CCCCCCCCCCCCCO
active: [3] 34.5 µM | [5] 33.3 µM | [6] 34.2 µM | [9] 34.4 µM | [10] 20.6 µM
inactive: all other assays above

CCc1c(C(=O)NN2CCCCC2)nn(-c2ccc(Cl)cc2Cl)c1-c1ccc(Br)cc1
active: [2] 29.9 µM | [5] 33.8 µM | [6] 20.2 µM | [9] 16.8 µM
inactive: all other assays above

CNC(=O)[C@H]1O[C@@H](n2cnc3c(NCc4cc(Cl)ccc4OCc4cc(C)no4)ncnc32)[C@H](O)[C@@H]1N
inactive: all assays above

Oc1ccc2c(c1)OC[C@@H](N1CCC(O)(c3ccc(F)cc3)CC1)[C@H]2O
inactive: all assays above
